Source: PubChem BioAssay
Hits are enriched below; roughly 3.5% of the tested compounds scored in any of these assays.
Bead autofluor: flagged as autofluorescent in microsphere protease counterscreen; compound autofluorescence counterscreen, microsphere flow cytometry; active compounds read high; fluorescence intensity (concentration not given with the values); 3.1% of 360,000 active; AID 624483; in the data active means fluorescence intensity above about 16000; inconclusive means no clear call, values can overlap the other calls
BoNT-A LC inh2: BoNT A light chain protease inhibition | multiplex microsphere protease substrate cleavage, flow cytometry | inhibition, % at 10 µM | 0.17% of 360,000 active
Anthrax LF prot: inhibitors of Bacillus anthracis lethal factor protease. P15917. multiplex microsphere protease cleavage assay, LF. inhibition, % at 10 µM. 0.12% of 360,000 active. AID 588501
BoNT-F LC inh: inhibitors of Botulinum neurotoxin F light chain protease | Multiplex microsphere protease cleavage assay, flow cytometry | inhibition, % at 10 µM | 0.22% of 360,000 active | AID 588497; in the data active means inhibition above about 35%, passing the limit was not always enough; inconclusive means no clear call, values can overlap the other calls
Hits are given with their value; – = inactive; ? = inconclusive. Unless noted, no stated cut-off is given here; in the data, active means inhibition above about 30%; inconclusive means no clear call, values can overlap the other calls; inactive means below that.

SMILES | Bead autofluor | BoNT-A LC inh2 | Anthrax LF prot | BoNT-F LC inh
Cn1c(NC(=O)c2ccc(F)cc2)c(-c2ccccn2)c(=O)c2ccccc21 | – | – | – | –
COc1ccc(CCNC(=O)c2ccc(N3CCCC3=O)cc2)cc1OC | 21331 | – | – | –
CC1CCC(NC(=O)C(NS(=O)(=O)c2ccc(Br)cc2)C(C)C)CC1 (centres undefined) | – | – | – | –
CCOC(=O)c1c(-c2cccs2)csc1NC(=O)CN(CC)CC | 22950 | – | – | –
CCN1CCN(C(=O)C2c3cc(OC)c(OC)cc3C(=O)N(C)C2c2ccc(SC)cc2)CC1 (centres undefined) | 22280 | ? | – | –
COc1cc(CC(=O)Nc2ccc(S(=O)(=O)N(C)C)cc2)cc(OC)c1OC | 23513 | – | – | –
COc1ccc(-n2c(SCC(=O)Nc3ccc4c(c3)OCO4)nc3ccccc3c2=O)cc1 | 23540 | – | – | –
COc1ccc(-c2c(C)nn(-c3ccccc3)c2N)cc1 | 20023 | ? | – | –
CC1=NN(C(=O)Cc2ccccc2)C(O)(c2cccnc2)C1 (centres undefined) | 21683 | ? | – | –
CCOC(=O)C(C(=O)OCC)=C1OC(=O)c2ccccc21 | 23965 | – | – | –
COc1ccccc1NC(=O)CN(Cc1ccco1)C(=O)c1ccc(Cl)nc1 | – | – | – | –
CCCc1ccc(OCC(O)CN2CCN(c3ccccn3)CC2)cc1 (centres undefined) | – | – | – | –
COc1ccc(/C=C2/SC(=S)N(Cc3ccccc3)C2=O)cc1O | – | – | – | –
CCOC(=O)N1CCN(CCC(=O)Nc2cccc(Cl)c2C)CC1 | – | – | – | –
COc1ccc(C2(CNC(=O)c3ccccc3)CCOCC2)cc1 | – | – | – | –
CC1(C)C2CC=C(CN3CCOCC3)C1C2 (centres undefined) | 22704 | – | – | –
O=C(NCc1cccs1)c1ccc(CS(=O)Cc2cccc(Cl)c2)o1 (centres undefined) | – | – | – | –
O=C(Nc1ccccc1C(=O)NCc1ccccc1)c1ccccc1 | 22302 | – | – | –
Nc1nc(SCC(=O)NC2CCCCC2)n[nH]1 | – | – | – | –
Cc1ccc2c(c1C)OC(=O)CC2c1ccccc1 (centres undefined) | – | – | – | –
Cn1c(SCc2c(Cl)cccc2Cl)nnc1-c1cccs1 | 18672 | ? | – | –
CC(C)(C)S(=O)N1Cc2cc(C(=O)N3CCc4ccccc4C3)nc(-c3cccc(-c4ccncc4)c3)c2[C@H]1CCO (some centres undefined) | – | – | – | –
O=Cc1ccc(-c2ccccc2C(=O)O)o1 | – | – | – | –
O=C(CN1C(=O)COc2ccccc21)N1CCCc2ccccc21 | 22767 | – | – | –
CCn1ncc(C(=O)Nc2cccc(Cl)c2)c1C | – | – | – | –
SMILES | Bead autofluor | BoNT-A LC inh2 | Anthrax LF prot | BoNT-F LC inh
COc1ccc(CN(C)C2c3ccccc3-c3ccccc32)cc1 | – | – | – | –
CC(C)c1ccc(OCCCCCN2CCOCC2)cc1 | – | – | – | –
CC(=O)Nc1ccc2oc(-c3cc(F)c(F)cc3Cl)nc2c1 | – | – | – | –
O=C1NCCN1C(=O)N(c1ccccc1)c1ccccc1 | 22362 | – | – | –
CCOC(=O)Cc1ccc(Nc2nc3cc(-c4ccccc4C)sc3c(=O)n2C)cc1 | – | – | – | –
Cc1ccc(S(=O)(=O)N(C)c2nonc2C)cc1 | 19642 | – | – | –
Cc1cc2nc(-c3ccc(Cl)cc3)c(Cc3ccsc3)n2c(C)c1Br | – | – | – | –
O=C(CCS(=O)(=O)Cc1ccc(Cl)cc1)NCCCN1CCN(c2ccccc2F)CC1 | 22031 | – | – | –
O=C1CC(c2ccccc2)n2ncnc2N1 (centres undefined) | 21144 | ? | – | –
Cn1cccc1CNCc1ccccc1Cl | 18677 | – | – | –
CCC(=O)N1CCN(c2ccc(NC(=O)c3cccs3)cc2)CC1 | 17020 | – | – | –
CCNC(=O)C1CCCN(C(=O)Cc2ccc3ccccc3c2)CC1 (centres undefined) | – | – | – | –
CCOC(=O)C1CCN(C(=O)c2cccc(C(=O)N3CCC(C(=O)OCC)CC3)c2)CC1 | 21616 | ? | – | –
Cc1cccc(-c2nnc3sc(-c4ccccc4C)nn23)c1 | 16434 | – | – | –
Cc1nnc2n1N=CC=C(C(C)(C)C)S2 | 23527 | – | – | –
COc1cc(C(=O)Nc2ccc(S(=O)(=O)NC(C)C)cc2)cc(OC)c1OC | 16279 | – | – | –
CCOC(=O)C1CCN(C(=O)CSc2cc(=O)n(CC)c3ccccc23)CC1 | 16952 | – | – | –
CN(C)C(=O)c1noc2cc([N+](=O)[O-])ccc12 | 16570 | – | – | –
Cc1[nH]n(-c2ccccc2)c(=O)c1/C=N/NC(=O)C(C)C | – | – | – | –
COc1ccc(Oc2nc3ccccc3nc2C(F)(F)F)cc1 | 23577 | – | – | –
